# Screens as filed in PubChem BioAssay.
# In the library only some 1.4% were active in any assay of this set; here they are far more common.
# BCLXL inh: inhibitors of human Bcl-xL, primary screen, biochemical, fluorescence polarization, HTS; inhibition, % at 10.9 µM; GST-Bcl-xL / FITC-Bim BH3 peptide fluorescence polarization; 320,000 tested, 0.7% active; AID 2129, 2009; Bcl-2-like protein 1 (Homo sapiens), Q07817;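 active = inhibition above the mean of all tested compounds plus 3 SD, cutoff set per campaign, cut at about 30% in these data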;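 also: 0% = DMSO wells and 100% = unlabeled Bim-BH3 peptide competitor; inhibitors lower millipolarization by displacing the labeled peptide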
# MCL1 BIM primary: inhibitors of MCL1 binding to BIM-BH3, primary screen, biochemical, fluorescence polarization; Induced myeloid leukemia cell differentiation protein Mcl-1 (Homo sapiens), Q07820; inhibition, % at 10.9 µM; 320,000 tested, 0.68% active; GST-MCL1 / FITC-Bim-BH3 fluorescence polarization;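 active = inhibition above the mean inhibition of all tested compounds plus 3 SD, set per campaign, cut at about 40% in these data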;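 also: 0% = DMSO wells and 100% = unlabeled Bim-BH3 peptide control; higher means more loss of mP so more displacement of Bim peptide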
# E coli Lon inh: inhibitors of E. coli Lon protease, primary screen, biochemical, fluorescence polarization. purified E. coli Lon protease. inhibition, % at 7.94 µM. 360,000 tested, 0.42% active. AID 602123, 2011; in the data active = inhibition above about 13%, passing the limit was not always enough;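 also: 0% = enzyme with probe and DMSO and 100% = no enzyme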
# EBV gp42 block: Epstein-Barr virus gp42 inhibitors, primary screen, biochemical, uHTS, fluorescence polarization; Glycoprotein 42 (Epstein-Barr virus (strain AG876)), Q1HVG2; AID 1085, 2008; 220,000 tested, 0.42% active; inhibition, % (tested at 21.74 µM); Fluorescence polarization binding assay, mP read-out; in the data active = inhibition above about 50%
# GLD-1 RNA inh: GLD-1/TGE RNA complex disruptors, primary screen, biochemical, fluorescence polarization | Female germline-specific tumor suppressor gld-1 (Caenorhabditis elegans), Q17339 | purified GLD-1 + fluorescein TGE RNA | inhibition, % at 5.96 µM | 320,000 tested, 0.44% active | AID 2280, 2010;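 active = percent inhibition above a per-plate cutoff, the plate mean of test compounds plus 3 SD, cut at about 30% in these data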;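 also: 0% = DMSO wells with GLD-1 and probe and 100% = wells lacking GLD-1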
# MEX-5 binding: MEX-5 zinc finger RNA-binding disruptors – biochemical, C. elegans, fluorescence polarization, MLPCN library, primary screen. Zinc finger protein mex-5 (Caenorhabditis elegans), Q9XUB2. MEX-5/FITC-TCR2 RNA binding; stronger effect = lower value. activity score (negative = inhibition of binding), % at 10 µM. 300,000 tested, 0.38% active. AID 1832, 2009;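 active = inhibition past about -25% in most replicates, and total fluorescence under double the plate's negative control median, limit read from the data; inconclusive = replicates evenly split on the limit, or fluorescence at least double controls; inactive = too little inhibition in most replicates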;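 also: 0% = DMSO and -100% = 5 µM competing unlabeled TCR2 RNA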
# Target sequence (Q9XUB2 whole entry, looked up): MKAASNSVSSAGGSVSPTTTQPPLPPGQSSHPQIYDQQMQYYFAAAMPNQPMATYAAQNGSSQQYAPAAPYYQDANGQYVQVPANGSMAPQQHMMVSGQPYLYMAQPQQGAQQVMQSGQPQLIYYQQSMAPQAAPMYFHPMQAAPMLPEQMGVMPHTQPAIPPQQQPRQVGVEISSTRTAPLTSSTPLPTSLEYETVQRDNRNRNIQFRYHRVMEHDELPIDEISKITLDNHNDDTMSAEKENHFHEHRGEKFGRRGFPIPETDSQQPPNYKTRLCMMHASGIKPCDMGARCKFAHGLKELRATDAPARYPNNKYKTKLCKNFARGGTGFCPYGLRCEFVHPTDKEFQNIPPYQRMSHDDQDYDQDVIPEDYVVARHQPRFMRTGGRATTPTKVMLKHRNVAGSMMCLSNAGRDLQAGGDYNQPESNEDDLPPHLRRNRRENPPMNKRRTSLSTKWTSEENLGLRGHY
# Numbers without * were called inactive; ? = inconclusive; nt = no result given.
SMILES,BCLXL inh,MCL1 BIM primary,E coli Lon inh,EBV gp42 block,GLD-1 RNA inh,MEX-5 binding
Clc1nc(CN2CCCCC2)nc2sc3c(c12)CCC3,3,-2,2,-13,3,4
O=C(O)c1ccccc1-c1c2cc(I)c(=O)c(I)c-2oc2c(I)c(O)c(I)cc12,110*,115*,21,nt,49*,nt
CCCCn1c(N)c(N(CC(C)C)C(=O)CCCn2c(=O)oc3ccccc32)c(=O)[nH]c1=O,-1,-3,1,nt,3,2
CC(CCc1ccccc1)NC(=O)CNC(=O)c1cccs1 (stereo not given),5,4,-4,nt,-1,-2
CC(C)C(NC(=O)/C(=C/c1ccco1)NC(=O)c1ccc(Br)o1)C(=O)O (stereo not given),35*,45*,1,nt,16,-4
COc1cc(C=C2C(=O)c3ccccc3C2=O)cc(OC)c1OC,11,4,-9,95*,2,-54*
Oc1ccc(/C=N/Nc2ccc(Cl)nn2)c(O)c1O,28,35,15,nt,10,-48*
Cc1ccc(C)n1-c1cccc(N)c1,36*,45*,nt,-10,-11,-4
CN(CCCNC(=O)CCC(=O)N1CCOc2ccc(Cl)cc21)Cc1ccccc1,4,5,1,nt,-2,-1
COc1ccc(S(=O)(=O)N2CCCC2CNC(=O)C(=O)NCc2ccccc2Cl)cc1 (stereo not given),2,0,-4,nt,-2,-2
O=C(CSc1ccsc1[N+](=O)[O-])Nc1cc(F)ccc1F,nt,nt,-9,91*,nt,-2
CSc1nc(O)c(N=Nc2ccc(F)cc2F)c(=O)[nH]1,37*,42*,-14,nt,-12,4
CC(=O)N1CCC(C(=O)Nc2ccc(S(=O)(=O)N3CCCC(C)C3)cc2)CC1 (stereo not given),nt,nt,-4,nt,nt,nt
COc1ccc(C(=O)NC(CC(C)C)C(=O)O)cc1 (stereo not given),8,13,-2,nt,1,nt
C=CC[C@@H](CC(=O)N(CCO)Cc1ccccc1)C(=O)N[C@@H](COC(=O)[C@H](CC=C)CC(=O)OC(C)(C)C)Cc1c[nH]c2ccccc12,nt,nt,-4,nt,2,nt
COc1ccc(C(=O)NCc2ccc3c(c2)cc(C)n3C)cc1,4,4,15*,-9,0,0
CC1(OC(=O)C2CCCC2)C(=O)C=C2C=C(c3ccsc3)N(C3CCCCC3)C=C2C1=O (stereo not given),30*,23,14,24,24,-2
O=C(NN=Cc1c(F)c(F)c(F)c(F)c1F)c1ccc(NS(=O)(=O)c2cccs2)cc1,nt,nt,-10,nt,-5,nt
N#Cc1c2ccccc2nc2ccccc12,37*,7,-7,-15,6,2
COc1ccc(NC2CCCN(C(=O)CCC(=O)c3ccc(F)cc3)C2)cc1 (stereo not given),5,3,-4,nt,1,-2
CC(=O)C(=Nc1ccccc1Cl)NNc1ccc(Cl)cc1,31*,31,0,6,5,-8
Cc1ccc(-n2c(SC3CCOC3=O)nc3ccccc3c2=O)cc1 (stereo not given),31*,9,nt,4,4,1
Cc1cccc(C)c1NC(=O)C(C)N1CCCC1 (stereo not given),4,0,-3,nt,8,1
Cc1cccc(N2CCN(C(=O)Cc3cn(C)c4ccccc34)CC2)c1C,48*,44*,0,38,18,0
O=C(CCSc1nc2ccccc2s1)N/N=C/c1c(O)ccc2ccccc12,1,2,-8,-119,-3,-46*
SMILES,BCLXL inh,MCL1 BIM primary,E coli Lon inh,EBV gp42 block,GLD-1 RNA inh,MEX-5 binding
C[n+]1cc(C(=O)N2CCCCC2)ccc1/C=C/c1c[nH]c2ccccc12,-82,-132,-373,-217,-170,?
CCCCC(=O)N(C)c1c(CC)nc2c(OCC(N)=O)cccn12,nt,nt,-13,nt,nt,nt
COc1cccc(C(=O)NCCCNC(=O)c2cccc(OC)c2)c1,-5,-4,-6,nt,-3,2
COc1ccc(C(=O)NC(=S)Nc2cccnc2)cc1Cl,12,15,15,nt,52*,-2
O=C1CCC(C(=O)O)N1 (stereo not given),2,2,-2,nt,3,2
O=C(NCc1ccc(OC(F)(F)F)cc1)c1cccc2c1C(=O)c1ccc(N3CCC(Cc4ccccc4)CC3)cc1S2(=O)=O,nt,nt,-15,nt,122*,nt
CN(CC(=O)Nc1ccc(F)cc1)C(=O)COC(=O)c1cc(Br)c(Br)s1,nt,nt,2,nt,nt,nt
CCOC(=O)c1c(C)[nH]c(O)c1C=Nc1ccc(C(F)(F)F)cc1,-2,7,3,-7,37*,-3
N#Cc1c(-c2ccccc2Cl)cc(-c2ccccc2)[nH]c1=S,9,15,nt,11,2,-1
C=CCn1c(=N)n(CC(O)c2ccco2)c2ccccc21 (stereo not given),34*,31,4,4,15,-1
COc1ccc(CN(C)C(=O)Cn2cnc3c(NCc4ccccc4)ncnc32)cc1OC,nt,nt,-7,nt,nt,nt
N#Cc1nc(Cc2cccc3ccccc23)oc1N1CCC(C(N)=O)CC1,33*,5,-2,-6,0,-1
COC/C=C/C1=CC2=CC(=O)C(C)(OC(=O)c3cccs3)C(=O)C2=CO1 (stereo not given),6,15,nt,nt,6,-9
CC(C)COc1ccc(C(=O)NC(CC(C)C)C(=O)O)cc1 (stereo not given),-1,-4,-9,144*,-6,-4
CC(=O)Nc1ccc(NC(=O)c2ccccc2S(=O)(=O)c2ccc([N+](=O)[O-])cc2)cc1,8,2,-4,-4,5,1
CC(=O)N1c2ccccc2Oc2cc3ccccc3cc21,8,0,-4,-18,4,nt
CN(C)S(=O)(=O)c1cccc(NC(=O)C2CCCN(C(=O)c3ccc(Cl)cc3)C2)c1 (stereo not given),nt,nt,-4,nt,nt,nt
COc1cc(NC(=O)c2ccc(Br)cc2)c(OC)cc1NC(=O)c1ccccc1,4,8,13,nt,6,2
O=C(O)CCCCCN1C(=O)C(O)=C(C(=O)/C=C/c2ccccc2)C1c1ccccc1[N+](=O)[O-] (stereo not given),10,4,4,-14,-2,-40*
Cc1cccc(C)c1NC(=O)CCn1cnc2ccccc2c1=O,-9,-7,3,-6,5,-1
CCC(C)NC(=O)c1ccc(CSCc2cccc(F)c2)o1 (stereo not given),5,7,-2,110*,-2,-1
